Measurements: PubChem BioAssay (Tox21)
Records with an inconclusive call do not appear. Entries that show only a call come without a potency. Calls of active or inactive are those of the source. The call rests on the fitted dose curve; in most records, active means well fitted curve in the direction sought with a large enough effect in the repeat runs; inconclusive means weak or mixed curves; inactive means no such curve, though single readings can be large; an effect the other way counts as inactive or inconclusive.

molecular target: Aryl hydrocarbon receptor (Homo sapiens) (UniProt P35869); experiment: qHTS assay to identify small molecule that activate the aryl hydrocarbon receptor (AhR) signaling pathway (AID 743085); details: HepG2 AhR-luc (HG2L7.5c1), luciferase, 24 h; series mostly up to 70.3 µM; further: nearly all actives have a fitted effect of over 15% in size
Sequence (P35869 whole entry, looked up): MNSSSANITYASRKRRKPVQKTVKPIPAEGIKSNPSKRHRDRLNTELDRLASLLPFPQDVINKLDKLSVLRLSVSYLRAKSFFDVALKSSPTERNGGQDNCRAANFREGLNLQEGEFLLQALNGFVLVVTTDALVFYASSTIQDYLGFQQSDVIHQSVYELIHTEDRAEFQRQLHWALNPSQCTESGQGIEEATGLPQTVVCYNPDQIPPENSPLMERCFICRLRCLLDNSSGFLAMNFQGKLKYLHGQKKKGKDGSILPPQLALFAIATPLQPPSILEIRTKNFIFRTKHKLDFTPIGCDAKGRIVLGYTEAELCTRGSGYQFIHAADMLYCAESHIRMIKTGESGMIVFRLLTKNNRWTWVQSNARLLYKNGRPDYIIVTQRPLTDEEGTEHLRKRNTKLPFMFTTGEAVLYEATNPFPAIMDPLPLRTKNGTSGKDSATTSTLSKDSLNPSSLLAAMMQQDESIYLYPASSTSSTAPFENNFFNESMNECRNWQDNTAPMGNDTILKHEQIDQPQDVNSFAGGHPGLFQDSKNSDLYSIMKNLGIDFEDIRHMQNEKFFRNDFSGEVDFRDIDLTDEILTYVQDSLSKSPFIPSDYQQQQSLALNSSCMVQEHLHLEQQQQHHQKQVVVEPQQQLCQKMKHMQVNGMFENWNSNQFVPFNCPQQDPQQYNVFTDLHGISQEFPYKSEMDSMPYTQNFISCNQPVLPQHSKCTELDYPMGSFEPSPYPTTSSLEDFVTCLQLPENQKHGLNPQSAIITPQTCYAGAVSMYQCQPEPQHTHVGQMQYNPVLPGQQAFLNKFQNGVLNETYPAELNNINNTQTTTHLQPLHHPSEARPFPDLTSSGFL
Outline: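 Reporter assay in engineered HepG2 line HG2L7.5c1, whose plasmid carries twenty dioxin responsive elements upstream of firefly luciferase. Treatment lasted 24 h at 37C; ONE-Glo luminescence gauged induction.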
Potency means the concentration at half of the fitted maximal effect.

Row | Compound | Potency
1 | CC(C)c1ccc2c(C(C)C)cc(C(C)C)c(S(=O)(=O)O)c2c1 | inactive
2 | Cc1cc(C)c(S(=O)(=O)O)cc1N=Nc1cc(S(=O)(=O)O)c2ccccc2c1O | inactive
3 | OCCC1CCCCN1 (stereo not drawn) | inactive
4 | CC1(C)CCC(C)(C)c2cc(NC(=O)c3ccc(C(=O)O)cc3)ccc21 | inactive
5 | CC/C(=C\C(=N/O)C(N)=O)C(C)[N+](=O)[O-] (stereo not drawn) | inactive
6 | CC(=O)N(O)CCCCCNC(=O)CCC(=O)N(O)CCCCCNC(=O)CCC(=O)N(O)CCCCCN | inactive
7 | Cl/C(=C\n1cncn1)c1ccc(Cl)cc1Cl | inactive
8 | CC(C)CC=O | inactive
9 | CCCCCCCCCO | inactive
10 | CN(C)CCCOc1nn(Cc2ccccc2)c2ccccc12 | inactive
11 | FC(F)(F)C(F)(F)C(F)(F)C(F)(F)C(F)(F)C(F)(F)CCI | inactive
12 | CN1CCC(=C2c3ccccc3C=Cc3ccccc32)CC1 | inactive
13 | O=C(Cl)c1c(Cl)cccc1Cl | inactive
14 | CC(=O)CC(=O)c1ccccc1 | inactive
15 | CC(=O)O[C@@H]1C(=O)O[C@@H]2[C@H]1OC(=O)[C@@H]2OC(C)=O | inactive
16 | CC1=CCC(C(C)C)C=C1 (stereo not drawn) | inactive
17 | C#CCOC(=O)[C@@H](C)Oc1ccc(Oc2ncc(Cl)cc2F)cc1 | inactive
18 | O=C(Nc1ccccc1)OCC(CN1CCCCC1)OC(=O)Nc1ccccc1 (stereo not drawn) | inactive
19 | CCOC(=O)C1=NN(c2ccccc2)C(=O)C1 | inactive
20 | CCCCCCOC(=O)CCC | inactive

Row | Compound | Potency
21 | CCCCCc1ccc(N)cc1 | inactive
22 | CN1CCN(C2=Nc3ccccc3Sc3ccc(Cl)cc32)CC1 | inactive
23 | O=C(CCN1CCN2CCCC2C1)N1c2ccccc2Sc2ccc(Cl)cc21 (stereo not drawn) | inactive
24 | CCN(CC)CCc1nc(-c2ccccc2)no1 | inactive
25 | COCCO | inactive
26 | CCCCCOC(=O)COc1cc(N2C(=O)C3=C(CCCC3)C2=O)c(F)cc1Cl | inactive
27 | Nc1ccc(C(=O)Nc2ccccc2N)cc1 | 26.6 µM (active)
28 | O=C(O)Cc1sc(-c2ccccc2)nc1-c1ccc(Cl)cc1 | 10.6 µM (active)
29 | C[C@H](CCC(=O)O)[C@H]1CC[C@H]2[C@@H]3[C@H](O)C[C@@H]4C[C@H](O)CC[C@]4(C)[C@H]3CC[C@]12C | inactive
30 | CN(C(=O)CCCOc1ccc2[nH]c(=O)ccc2c1)C1CCCCC1 | inactive
31 | CN(c1nccc(=O)[nH]1)C1CCN(c2nc3ccccc3n2Cc2ccc(F)cc2)CC1 | inactive
32 | CC(C)CCCCCCOC(=O)c1ccc(C(=O)OCCCCCCC(C)C)c(C(=O)OCCCCCCC(C)C)c1 | inactive
33 | Cc1ccc2c(ccc3ccccc32)c1 | inactive
34 | CCCCOC(=O)/C=C\C(=O)OCCCC | inactive
35 | CN(C)CCCNCCCN | inactive
36 | OC(CCN1CCCCC1)(c1ccccc1)C1CCCCC1 (stereo not drawn) | inactive
37 | CC(=O)[C@@]1(O)CC[C@H]2[C@@H]3C[C@H](C)C4=CC(=O)CC[C@]4(C)[C@H]3CC[C@@]21C | inactive
38 | CC(C)(C)C(=O)OCOP(=O)(COCCn1cnc2c(N)ncnc21)OCOC(=O)C(C)(C)C | inactive
39 | N#Cc1c(F)cccc1F | inactive

tested on: not listed separately; experiment: qHTS assay to identify small molecule that activate the aryl hydrocarbon receptor (AhR) signaling pathway - cell viability counter screen (AID 743086); details: HepG2-AhR-luc viability, CellTiter-Fluor, 24 h; series mostly up to 70.3 µM; further: nearly all actives have a fitted effect of over 45% in size
Outline: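 HepG2-AhR-luc (HG2L7.5c1) cells, 4000/well, were preincubated 5 h at 37C, exposed to compound in qHTS format for 24 hr at 37C, then given CellTiter-Fluor for 30 min; viability was read as fluorescence in the reporter wells.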

Row | Compound | Potency
40 | CC(C)c1ccc2c(C(C)C)cc(C(C)C)c(S(=O)(=O)O)c2c1 | inactive
41 | Cc1cc(C)c(S(=O)(=O)O)cc1N=Nc1cc(S(=O)(=O)O)c2ccccc2c1O | 27.3 µM (active)
42 | OCCC1CCCCN1 (stereo not drawn) | inactive
43 | CC1(C)CCC(C)(C)c2cc(NC(=O)c3ccc(C(=O)O)cc3)ccc21 | inactive
44 | CC/C(=C\C(=N/O)C(N)=O)C(C)[N+](=O)[O-] (stereo not drawn) | inactive
45 | CC(=O)N(O)CCCCCNC(=O)CCC(=O)N(O)CCCCCNC(=O)CCC(=O)N(O)CCCCCN | inactive
46 | Cl/C(=C\n1cncn1)c1ccc(Cl)cc1Cl | inactive
47 | CC(C)CC=O | inactive
48 | CCCCCCCCCO | inactive
49 | CN(C)CCCOc1nn(Cc2ccccc2)c2ccccc12 | inactive
50 | FC(F)(F)C(F)(F)C(F)(F)C(F)(F)C(F)(F)C(F)(F)CCI | inactive
51 | CN1CCC(=C2c3ccccc3C=Cc3ccccc32)CC1 | inactive
52 | O=C(Cl)c1c(Cl)cccc1Cl | inactive
53 | CC(=O)CC(=O)c1ccccc1 | inactive
54 | CC(=O)O[C@@H]1C(=O)O[C@@H]2[C@H]1OC(=O)[C@@H]2OC(C)=O | inactive
55 | CC1=CCC(C(C)C)C=C1 (stereo not drawn) | inactive
56 | C#CCOC(=O)[C@@H](C)Oc1ccc(Oc2ncc(Cl)cc2F)cc1 | inactive
57 | O=C(Nc1ccccc1)OCC(CN1CCCCC1)OC(=O)Nc1ccccc1 (stereo not drawn) | inactive
58 | CCOC(=O)C1=NN(c2ccccc2)C(=O)C1 | inactive
59 | CCCCCCOC(=O)CCC | inactive

Row | Compound | Potency
60 | CCCCCc1ccc(N)cc1 | inactive
61 | CN1CCN(C2=Nc3ccccc3Sc3ccc(Cl)cc32)CC1 | inactive
62 | O=C(CCN1CCN2CCCC2C1)N1c2ccccc2Sc2ccc(Cl)cc21 (stereo not drawn) | 23.7 µM (active)
63 | CCN(CC)CCc1nc(-c2ccccc2)no1 | inactive
64 | COCCO | inactive
65 | CCCCCOC(=O)COc1cc(N2C(=O)C3=C(CCCC3)C2=O)c(F)cc1Cl | inactive
66 | Nc1ccc(C(=O)Nc2ccccc2N)cc1 | inactive
67 | O=C(O)Cc1sc(-c2ccccc2)nc1-c1ccc(Cl)cc1 | inactive
68 | C[C@H](CCC(=O)O)[C@H]1CC[C@H]2[C@@H]3[C@H](O)C[C@@H]4C[C@H](O)CC[C@]4(C)[C@H]3CC[C@]12C | inactive
69 | CN(C(=O)CCCOc1ccc2[nH]c(=O)ccc2c1)C1CCCCC1 | inactive
70 | CN(c1nccc(=O)[nH]1)C1CCN(c2nc3ccccc3n2Cc2ccc(F)cc2)CC1 | inactive
71 | CC(C)CCCCCCOC(=O)c1ccc(C(=O)OCCCCCCC(C)C)c(C(=O)OCCCCCCC(C)C)c1 | inactive
72 | Cc1ccc2c(ccc3ccccc32)c1 | inactive
73 | CCCCOC(=O)/C=C\C(=O)OCCCC | inactive
74 | CN(C)CCCNCCCN | inactive
75 | OC(CCN1CCCCC1)(c1ccccc1)C1CCCCC1 (stereo not drawn) | inactive
76 | CC(=O)[C@@]1(O)CC[C@H]2[C@@H]3C[C@H](C)C4=CC(=O)CC[C@]4(C)[C@H]3CC[C@@]21C | inactive
77 | CC(C)(C)C(=O)OCOP(=O)(COCCn1cnc2c(N)ncnc21)OCOC(=O)C(C)(C)C | inactive
78 | N#Cc1c(F)cccc1F | inactive
